About 210 (10%) of roughly 2,100 compounds were called active. Inconclusive results (about 53%) are left out. The list shows a part of the results. Values without a mark were called inactive. Calls come from the whole dose curve; as a rule, active = well fitted inhibition curve with a large enough effect; inconclusive = small, poorly fitted or top-dose-only effect, or effect the other way; inactive = no such curve, though single readings can be large or run the other way.
experiment: IN Cell qHTS Assay for Inhibitors of the mTORC1 Signaling Pathway in MEF (Tsc2-/-, p53-/-) Cells: Sytravon; conditions: phospho-rpS6 immunofluorescence, 24 h; series mostly up to 38.3 µM; activity, negative = inhibition: at the top concentration; note: nearly all actives have a fitted effect of over 60% in size;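 for activity, negative = inhibition: plate controls were DMSO wells for no effect and 7.5 nM rapamycin full pathway inhibition for full effect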
How it was run: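 Tsc2-/-, p53-/- MEFs (empty-vector) treated with compound 24 h at 37 degree Celsius, then fixed and stained for phospho-rpS6 Ser235/236 (Alexa-488) plus Hoechst. Reported as % positive cells, thresholds set against 7.5 nM rapamycin and DMSO wells.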
Potency is the fitted concentration of half-maximal effect.

In order of rising “activity, negative = inhibition” value:
1. CC(C)c1ccc(NC(=O)c2ccc3c(c2)CCCN3S(C)(=O)=O)cc1  -64.6%
2. CC(C)Oc1cccc(C2CC(=O)Nc3cc4c(cc32)OCO4)c1 (centres undefined)  -57.2%
3. O=S(=O)(c1ccc(Cl)cc1)c1nc(-c2ccco2)oc1SCc1ccccc1F  -30.3%
4. O=C(NCCc1csc(-c2cccnc2)n1)c1cccc(C(F)(F)F)c1  -29.2%
5. Cc1ccc(C2c3c(-c4cc(C)ccc4O)n[nH]c3C(=O)N2Cc2ccco2)cc1 (centres undefined)  -28.4%
6. CCCN1C(=O)C(Cc2nc3ccccc3c(=O)n2CC)c2cc(Br)ccc21 (centres undefined)  -26%
7. CCN(CC)CCCNc1cc(-c2ccccc2)nc(C)n1  -25.1%
8. CCCc1ccc(NC(=O)C2CCN(c3cnccn3)CC2)cc1  -23.8%
9. COc1ccc(Cn2c(C(=O)O)c(CNCCc3cccs3)c3ccc(OC)cc32)cc1  -23.6%
10. O=C(NCCCc1nc2ccccc2n1Cc1ccccc1F)c1ccco1  -18.6%
11. COc1ccc(CNc2oc(/C=C/c3cc(OC)c(OC)c(OC)c3)nc2C#N)cc1  -17.5%
12. COc1ccc(CNc2oc(/C=C/c3cccc(OC)c3)nc2C#N)cc1  -16.9%
13. CCCCN(C)CC(O)Cn1cc(/C=C/C(=O)c2ccc(Br)cc2)c2ccccc21 (centres undefined)  -16.9%
14. Cc1ccccc1OCc1ccc(-c2nc(C#N)c(N3CCN(C)CC3)o2)o1  -14.4%
15. COC(=O)c1c(NC(=O)c2ccc(S(=O)(=O)N3CCC(C)CC3)cc2)sc2c1CCN(C)C2  -13.9%
16. Cc1cccc(-n2cnc3cc(C(=O)NC4CCCCCC4)ccc32)c1  -13.7%
17. COc1ccc(-n2nnnc2C2CCN(S(=O)(=O)c3cc(Cl)ccc3OC)CC2)cc1  -13.3%
18. O=C(NCc1ccco1)C1CCN(C(=O)N2CCOc3ccc(Cl)cc32)CC1  -11.2%
19. CCOc1ccc(/C=C/c2nc(C#N)c(NCCCN(C)C)o2)cc1  -10.9%
20. COc1ccc(S(=O)(=O)N(Cc2nc(-c3cccc(C)c3)no2)C2CCCCC2)cc1  -8.71%
21. O=C1C(Nc2ccccc2)=CC(c2ccc(Br)cc2)N1c1ccccc1 (centres undefined)  -8.7%
22. O=S(=O)(NCC(c1ccco1)S(=O)(=O)c1ccccc1)c1cc(F)ccc1F (centres undefined)  -5.98%
23. CCc1ccc(NS(=O)(=O)c2ccc3[nH]c4c(c3c2)CCCCCC4)cc1  -5.72%
24. Cc1ccc(S(=O)(=O)c2nc(S(=O)(=O)c3ccccc3)sc2NCCCOC(C)C)cc1  -4.2%
25. Cc1cc(=O)n2nc(N3CCC(C(=O)NCc4ccc(Cl)cc4)CC3)sc2n1  -2.82%
26. CCC(=O)N1CCc2cc(Br)cc(S(=O)(=O)N3CCCC(C(=O)Nc4ccc(CC)cc4)C3)c21 (centres undefined)  -0.347%
27. CCc1ccc(NC(=O)C2CCC(CNS(=O)(=O)c3ccc4c(c3)CC(C)N4C(C)=O)CC2)cc1 (centres undefined)  0.227%
28. COc1cccc(NC(=O)C2CCC(CNS(=O)(=O)c3csc(C(N)=O)c3)CC2)c1 (centres undefined)  1.3%
29. O=C(C1CCC(CNS(=O)(=O)c2ccc(Br)s2)CC1)N1CCN(c2ccccc2)CC1 (centres undefined)  3.43%
30. O=C(Nc1ccc(Br)cc1F)c1cc(S(=O)(=O)NC2CCCC2)ccc1F  6.25%
31. COc1ccc(C)cc1NC(=O)c1oc2ccc(S(=O)(=O)N3CCC4(CC3)OCCO4)cc2c1C  6.25%
32. Cc1ccc(CSc2oc(-c3ccco3)nc2S(=O)(=O)c2ccc(Cl)cc2)cc1  9.59%
33. O=C(CCCCn1c(=O)[nH]c2ccsc2c1=O)N1CCN(c2cccc(Cl)c2)CC1  13.4%
34. O=S(=O)(c1ccccc1)n1nc(-c2ccc(Cl)cc2)nc1NCc1ccc(F)cc1  14.6%
35. COC(=O)c1c(-c2ccc(Cl)cc2)noc1N1CCN(c2cccc(C(F)(F)F)c2)CC1  14.6%
36. COc1ccc(NC2=C(c3ccc(C(F)(F)F)cc3)C(=O)c3ccccc32)cc1  16.1%
37. CCOCCCNC(=O)C1CCN(c2nc3ccc(Cl)cc3[nH]2)CC1  20.5%
38. CC(C)c1ccc(C2CC(=O)Nc3cc4c(cc32)OCCO4)cc1 (centres undefined)  28.6%

With COc1ccc(CNc2oc(COc3cccc(C)c3)nc2C#N)cc1 the Potency was 3.69 µM (active).
For Cc1cccc(OCc2ccc(-c3nc(C#N)c(NCCN(C)C)o3)o2)c1, the Potency was 5.85 µM (active).
For CCCN(CCC)CCCNC(=O)C1CCN(c2nc3ccc(CC)cc3s2)CC1, the Potency was 6.56 µM (active).
For CCCCN(C)CCCNC(=O)C1CCN(c2nc3ccc(CC)cc3s2)CC1, the Potency was 5.21 µM (active).
For CC1C(=O)N2CCCc3cc(S(=O)(=O)Nc4ccc(Br)cc4F)cc1c32 (centres undefined), the Potency was 14.7 µM (active).
With CCCCS(=O)(=O)c1oc(-c2ccc(F)cc2)nc1S(=O)(=O)c1ccccc1 the Potency was 4.14 µM (active).
In the case of CC(C)CS(=O)(=O)c1oc(-c2ccc(F)cc2)nc1S(=O)(=O)c1ccccc1, the Potency was 0.656 µM (active).
In the case of CCS(=O)(=O)c1oc(-c2ccc(F)cc2)nc1S(=O)(=O)c1ccc(Br)cc1, the Potency was 2.93 µM (active).
For CCCCS(=O)(=O)c1oc(-c2ccc(F)cc2)nc1S(=O)(=O)c1ccc(C)cc1, the Potency was 6.56 µM (active).
With CCS(=O)(=O)c1oc(-c2ccc(F)cc2)nc1S(=O)(=O)c1ccccc1 the Potency was 0.208 µM (active).
With COc1ccc(-c2cc(C(F)(F)F)nc(S(C)(=O)=O)n2)cc1 the Potency was 11.7 µM (active).

Source: PubChem BioAssay AID504465 (National Center for Advancing Translational Sciences (NCATS), 2011)
